# Measurements published in PubChem BioAssay AID1347417 (National Center for Advancing Translational Sciences (NCATS), 2020).
# Out of some 120,000 compounds screened, about 5,300 (4.4%) were called active. Not shown: some 22% with an inconclusive outcome. The entries come from a sample that favours actives as a whole. Where a call stands in place of a potency, no number is given. Values without a mark were called inactive. The call rests on the fitted dose curve; in most records, active means well fitted inhibition curve with a large enough effect; inconclusive means small, poorly fitted or top-dose-only effect; inactive means no such curve, though single readings can be large or run the other way.
# Assay: qHTS Primary assay for Inhibitors of Plasmodium falciparum Dd2 growth in vitro; further: nearly all actives have a fitted effect of over 65% in size
# Details: P. falciparum Dd2 growth, SYBR Green, 72 h; series mostly up to 28.9 µM
# Procedure, shortened: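 Readout: SYBR Green fluorescence, 485 nm excitation, 535 nm emission, after ~16 h lysis at 37C. Before that, Dd2-infected red cells (2.5% hematocrit) grew 72 h with compound, 29 uM top final concentration.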
# Potency means the concentration at half of the fitted maximal effect.
SMILES,Potency,"activity, negative = inhibition",outcome
O=C1NCCCCCCN(Cc2ccncc2)[C@@H]2CN(C(=O)Nc3ccc4c(c3)OCCO4)CC[C@@H]12,inactive,,
Cc1cccc(NC(c2cccc(F)c2)c2ccc3ccc(C)nc3c2O)n1 (stereo not given),6.31 µM (active),,
CCC(C(=O)Nc1ccc2c(c1)CN(Cc1cc(F)cc(F)c1)C(=O)CO2)c1ccccc1 (stereo not given),6.31 µM (active),,
COc1ncccc1Nc1ncc(-c2ccccc2)c2c1OCC2,inactive,,
CCn1nccc1C(=O)N1CCn2nnc(CCC(=O)NCc3ccccc3)c2C1,inactive,,
Cc1ccc(Cl)cc1N(C)C(=O)C1CCCN(c2ncnc3onc(-c4ccc(F)cc4)c23)C1 (stereo not given),8.91 µM (active),,
O=C(c1cc(F)ccc1F)N1CCC2(CC1)CC(N(Cc1ccccc1)C1CC1)CCO2 (stereo not given),inactive,,
COc1ccc(OC)c(CNC(=O)C2(c3ccc(NC(C)=O)cc3)CCCCC2)c1,inactive,,
Cc1ccc(-c2noc([C@@H]3CCCN3C(=O)c3cc(Cl)ccc3F)n2)cc1,inactive,,
CCN1c2cc(C(=O)Nc3ccc(F)c(C)c3)ccc2C(=O)N2CCCCC21 (stereo not given),inactive,,
Fc1ccc(NC2CCCN(Cc3ccc(C#Cc4cncnc4)cc3)C2)cc1F (stereo not given),inactive,,
CN(CC1CCOC1)C(=O)c1ccc(F)cc1F (stereo not given),,,inactive [at 5.79 µM]
Oc1ccccc1CN1C[C@H](O)C[C@H]1c1nc(Cc2ccc(F)cc2Cl)no1,inactive,,
COc1cc2[nH]c(=O)n(Cc3ccc(C(=O)NCc4ccc(C)cc4)cc3)c(=O)c2cc1OC,inactive,,
Cc1oc2ncnc(N3CCCCC3)c2c1C(=O)N1CCN(c2cccc(Cl)c2)CC1,inactive,,
Cc1ccccc1CNC(=O)C1CCCN(C(=O)c2ccccc2)CCC(=O)NCC1 (stereo not given),inactive,,
CCn1ncc(N2CCC(NC(=O)CCOC)CC2)cc1=O,inactive,,
CCNc1cc(N2CCC(CCC(=O)N3CCc4ccccc4C3)CC2)ncn1,inactive,,
c1ccc(-c2nnc(CN3CCN(c4cnccn4)CC3)o2)cc1,inactive,,
CCc1cccc(NC(=O)CN2C(=O)NC(c3ccc(Cl)cc3)C3=C2COC3=O)c1 (stereo not given),inactive,,

SMILES,Potency,"activity, negative = inhibition",outcome
NC(=O)c1cccc(-c2ccc3c(n2)CN(Cc2ccc(C(F)(F)F)cc2)C(=O)CO3)c1,inactive,,
Cc1ccc(C(=O)Nc2ccc(C(O)[C@H]3COCC(=O)N3Cc3ccccc3F)cc2)cc1 (stereo not given in full),inactive,,
c1ncc(CN2CCn3c(nnc3C3CCCNC3)C2)s1 (stereo not given),inactive,,
CCOc1ccc(C(=O)/C=C/c2cn(CC(O)CN3CCCCCC3)c3ccccc23)cc1 (stereo not given),12.6 µM (active),,
CCc1cccc(-n2nnnc2N2CCN(C(=O)Nc3ccc(C)c(OC)c3)CC2)c1,inactive,,
CCNC(=O)c1c(C)oc2c1CN(C(=O)CCc1ccccc1)CC2,inactive,,
CC(NC(=O)c1noc(-c2ccc(F)cc2)n1)c1ccc(F)cc1 (stereo not given),inactive,,
COCC(=O)NC1CCC12CCN(S(=O)(=O)c1c(C)noc1C)CC2 (stereo not given),inactive,,
Cc1ccc(C2=NC3(CCN(C(=O)c4ccc(C#N)cc4)CC3)ON2)cc1,4.47 µM (active),,
O=C(NC1CC(=O)N(Cc2ccccc2C(F)(F)F)C1)c1ccc[n+]([O-])c1 (stereo not given),inactive,,
CCOc1ccc(NC(=O)C2CCN(S(=O)(=O)c3cc(-c4noc(C)n4)ccc3C)CC2)cc1,3.98 µM (active),,
CCOC(=O)c1c(C)[nH]c(C)c1S(=O)(=O)N(C)CC(=O)N1CCN(c2ccccc2)CC1,inactive,,
COCCn1nc2n(c1=O)CCN(C(=O)c1ccco1)CC2,inactive,,
Cc1cccc(CC(=O)N2CCC(c3noc(COCC4CC4)n3)CC2)c1,inactive,,
COc1ccc(Cl)cc1NC(=O)Cn1c(=O)c2ccccc2n2nncc12,inactive,,
COc1cccc(NC(=O)c2cnc3n[nH]c(-c4ccc(OC)cc4C)c3n2)c1,inactive,,
Cc1ccccc1CCNC(=O)C1CCN(c2nc3ccccc3nc2C(F)(F)F)CC1,inactive,,
CCn1cc(S(=O)(=O)N2CCC3(CC2)CN(Cc2ccc(OC)cc2)C3=O)cn1,inactive,,
COC(=O)c1ccc(NC(=O)c2cnn(-c3ccc(Cl)cc3)c2C2CCN(C(=O)OC(C)(C)C)CC2)cc1,7.94 µM (active),,
CCS(=O)(=O)N1CCCN(C(=O)C2CC2)C(c2ccccc2)CC(=O)NCC1 (stereo not given),inactive,,

SMILES,Potency,"activity, negative = inhibition",outcome
CC1=C[C@@H](CNC(=O)COc2ccccc2)[C@H](C(C)C)C[C@H]1CC(=O)NCc1ccccn1,inactive,,
Cc1ccc(CCNC(=O)c2ccc3c(c2)nc2n3CCC(C)C2)cc1 (stereo not given),inactive,,
CCOc1ccccc1C(=O)N1CCC2(CC1)CN(C(C)=O)CC2COC (stereo not given),inactive,,
O=C1CC(c2noc(-c3ccc(F)c(Cl)c3)n2)CN1c1ccc(F)cc1 (stereo not given),inactive,,
O=C(NCc1ccncc1)C1CN(S(=O)(=O)c2cccnc2)CC12CCOCC2 (stereo not given),inactive,,
CC(=O)c1c(C)n(S(=O)(=O)c2ccc(Cl)cc2)c2ccc(NS(=O)(=O)c3ccc(Cl)cc3)cc12,11.2 µM (active),,
Cc1cnc(CCNC(=O)Nc2ccccc2F)n1C1CCC1,4.47 µM (active),,
CCOc1ccc(-c2n[nH]c3c2C(c2ccccc2OC)N(c2ccc(Br)cc2)C3=O)cc1 (stereo not given),10 µM (active),,
COc1ccc(Nc2ccc3c(n2)CN(Cc2ccccc2C)C(=O)CO3)cn1,,-2.87% [at 44.1 µM],
CCc1ccc(NC(=O)c2cnc3c(-c4ccccc4)c(C)nn3c2C)cc1,inactive,,
CCOc1ccc(CNC(=O)c2ccc3nc(CC)c(CC)nc3c2)cc1OC,inactive,,
O=C(NCc1ccco1)C1CCCN(c2cnn(Cc3ccccc3)c(=O)c2)C1 (stereo not given),inactive,,
COC(=O)c1scc(-c2ccc(C)cc2)c1S(=O)(=O)Nc1cc(Cl)c(OC)cc1OC,8.91 µM (active),,
CCOc1cc(C(=O)N2CCC[C@H]2c2nc(-c3ccc(F)cc3)no2)cc(OCC)c1OCC,inactive,,
Cn1nnnc1SCCCNCc1cccc(OCc2ccc(Cl)cc2)c1,12.6 µM (active),,
COC(=O)C1=C(C)N=C2SC=C(CC(=O)NCCC(C)C)N2C1c1ccccc1Cl (stereo not given),inactive,,
COC[C@@H]1CN(C(=O)Cc2ccc(OC)cc2)C[C@H]1C(N)=O,inactive,,
O=C(c1ccccc1)N1Cc2ccccc2NC(=O)C12CCNCC2,inactive,,
O=C(CSc1nc(=O)[nH]c2c1CCCC2)Nc1cc(C(F)(F)F)ccc1Cl,inactive,,
O=C(Cc1cccc(F)c1)N1CCCC(Cc2nncn2-c2ccccc2)C1 (stereo not given),inactive,,
